The list is not random: actives were taken first. Their share in the collection is about 5.7%.
Gal4-VP16 FLuc = VP16 counterscreen qHTS for inhibitors of ROR gamma transcriptional activity | AID 2546, 2010 | hit rate 3.5% among 310,000 | Potency, µM (highest dose often 53.6 µM), without a hit: top-dose activity, negative = inhibition, most hits filed as inhibitors | Drosophila S2 Gal4-VP16 UAS-luciferase, luminescence, 20 h;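 also: Gal4-VP16 expression switched on by copper sulfate through the metallothionein promoter; nearly all actives have a fitted effect of over 50% in size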
B2AR arrestin = qHTS assay of beta-arrestin-biased ligands of beta2-adrenergic receptor. Beta-2 adrenergic receptor (Homo sapiens), P07550. beta-arrestin recruitment to beta2AR, cell-based reporter. Potency, µM (top dose mostly 46.1 µM), inactives show at the highest dose activation, actives largely listed as activators. hit rate 0.02% among 330,000. AID 492947, 2010;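 also: 0% = DMSO controls and full agonism = EC100 isoproterenol or metaproterenol; nearly all actives have a fitted effect of over 65% in size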
NPSR antag = qHTS Assay for Antagonists of the Neuropeptide S Receptor: cAMP Signal Transduction; Q6W5P4; CHO-NPSR cells, cAMP TR-FRET, antagonist mode; Potency, µM (top dose mostly 38.3 µM), inactives show at the highest dose activity change, negative = inhibition, usual class: inhibitors; hit rate 1% among 220,000; also: nearly all actives have a fitted effect of over 50% in size
RORg inh = qHTS for inhibitors of ROR gamma transcriptional activity | Nuclear receptor ROR-gamma (Mus musculus), P51450 | Drosophila S2 Gal4-RORgamma UAS-luciferase reporter, 20 h | Potency, µM (titrated, usually from 53.6 µM), without a hit: at the top dose activity change, negative = inhibition, actives largely listed as inhibitors | hit rate 5.4% among 310,000 | AID 2551, 2010; also: nearly all actives have a fitted effect of over 60% in size
Target sequence (P51450 whole entry, looked up, the tested form may be a part): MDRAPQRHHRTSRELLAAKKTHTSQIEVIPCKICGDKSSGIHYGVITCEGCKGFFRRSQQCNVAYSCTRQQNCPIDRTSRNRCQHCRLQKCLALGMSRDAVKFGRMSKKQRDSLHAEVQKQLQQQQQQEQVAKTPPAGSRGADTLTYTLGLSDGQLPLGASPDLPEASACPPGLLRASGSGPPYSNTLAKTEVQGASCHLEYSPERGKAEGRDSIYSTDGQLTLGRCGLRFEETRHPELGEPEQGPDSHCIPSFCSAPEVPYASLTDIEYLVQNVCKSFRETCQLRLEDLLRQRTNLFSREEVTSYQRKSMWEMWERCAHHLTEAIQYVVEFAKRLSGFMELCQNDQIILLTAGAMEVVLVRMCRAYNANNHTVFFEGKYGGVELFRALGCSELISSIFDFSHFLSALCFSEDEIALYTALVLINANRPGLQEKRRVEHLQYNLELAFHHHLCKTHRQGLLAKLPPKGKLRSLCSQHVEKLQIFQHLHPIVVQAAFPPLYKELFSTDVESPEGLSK
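Using a luciferase readout, inhibitors were identified by reduced reporter activity in Drosophila cells coexpressing a copper-inducible Gal4–ROR gamma fusion and UAS-driven Photinus luciferase, incubated 20 hr after 700 uM copper sulfate.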
Numbers without * were called inactive; [ ] = dose if it differs, or a comment. Calls follow the shape of the dose curve; as a rule, active = well fitted curve in the direction sought with a large enough effect; inconclusive = small, poorly fitted or top-dose-only effect, or another doubt; inactive = no such curve, though single readings can be large; an effect the other way counts as inactive or inconclusive. Unless noted, % is scaled to controls: 0 for no effect and ±100 for the full control effect; potency is read from the fitted curve at half-maximal effect.

Screening Cc1ccc(NC(=S)NNC(=O)c2cn(C)nc2C)cc1 returned Gal4-VP16 FLuc -2.3%, B2AR arrestin -0.2%, NPSR antag 1.9%[46.1 µM] and RORg inh 11.2µM*.
Screening CN(CCO)c1cc(N2CCN(C(=O)c3ccco3)CC2)c2nonc2c1[N+](=O)[O-] returned Gal4-VP16 FLuc -3.2%, B2AR arrestin -0.5%, NPSR antag -10.4% and RORg inh 1.2%.
COc1cccc(Nc2ncc3ncc(=O)n(CCc4ccccc4)c3n2)c1 was read as Gal4-VP16 FLuc -1.0% and RORg inh 8.4%.
`CCc1cc2c(SCc3nc4sc(C(C)=O)c(C)c4c(=O)[nH]3)ncnc2s1` gave Gal4-VP16 FLuc inconclusive, B2AR arrestin 0.5%, NPSR antag 43.5% and RORg inh 10µM*.
For FC(F)(F)c1cnc(NNC(=S)Nc2ccc(Cl)cc2)c(Cl)c1 the results were Gal4-VP16 FLuc 7.94µM*, B2AR arrestin -0.4%, NPSR antag -35.3% and RORg inh 5.62µM*.
COc1ccc(C(=O)NNC(=O)CN2CCC(n3nnc4cc(F)ccc43)CC2)cc1 was read as Gal4-VP16 FLuc -8.0%, B2AR arrestin 0.1%, NPSR antag 14.9% and RORg inh -19.1%.
For Cc1nnc(Sc2cc(NCCCO)c([N+](=O)[O-])c3nonc23)s1 the results were Gal4-VP16 FLuc 6.31µM*, B2AR arrestin 0.0%, NPSR antag inconclusive and RORg inh 3.55µM*.
For COc1ccc(CCNC(=O)COC(=O)c2ccc(N3CCCC3=O)cc2)cc1OC the results were Gal4-VP16 FLuc 5.8%, B2AR arrestin 0.1%, NPSR antag 8.8% and RORg inh 12.7%.
For CC(=O)N(C)c1nc(N)n(-c2ccccc2)n1 the results were Gal4-VP16 FLuc -7.9%, B2AR arrestin -0.3%, NPSR antag 9.0% and RORg inh -17.1%.
`O=C(Nc1cccc(O)c1)c1cc(-c2ccco2)on1` gave Gal4-VP16 FLuc inconclusive, B2AR arrestin 0.3%, NPSR antag -16.8%[46.1 µM] and RORg inh 12.6µM*.
Cc1nnc(SCC2=C(C(=O)O)N3C(=O)C(NC(=O)Cn4cnnn4)[C@@H]3SC2)s1 (stereo not given in full) was read as Gal4-VP16 FLuc -0.2% and RORg inh -0.9%.
`Cc1ccc(/C(=N/Nc2ncnc3ccccc23)C(=O)O)cc1` gave Gal4-VP16 FLuc 0.891µM*, B2AR arrestin 11.2µM* and RORg inh 0.0501µM*.
For Cc1ccc(C)c(-c2cc(C(=O)NNC(=S)NCC(C)C)c3ccccc3n2)c1 the results were Gal4-VP16 FLuc inconclusive, B2AR arrestin 0.0%, NPSR antag -21.1%[46.1 µM] and RORg inh 1.12µM*.
Screening CCCCCCCCCCCCCCCC(=O)NC(C)C returned Gal4-VP16 FLuc -13.2% and RORg inh -4.2%.
`O=C(Nc1nc2ccccc2n1CCN1CCOCC1)c1cn(-c2ccccc2)nc1-c1ccccc1` gave Gal4-VP16 FLuc 1.12µM*, B2AR arrestin 0.1%, NPSR antag inconclusive and RORg inh 0.631µM*.
For Fc1ccc(-c2csc3ncnc(Cl)c23)cc1 the results were Gal4-VP16 FLuc inconclusive, B2AR arrestin -0.2%, NPSR antag -9.4% and RORg inh inconclusive.
Screening COc1ccc(NC(=O)NC2CCCCC2C)cc1 (stereo not given) returned Gal4-VP16 FLuc 26.5%, B2AR arrestin 0.0%, NPSR antag 9.4% and RORg inh 18.4%.
For Cc1ccc(NC(=S)NC2CCCC2)c(C)c1 the results were Gal4-VP16 FLuc 6.31µM*, B2AR arrestin -0.1% and RORg inh 7.08µM*.
`Cc1ccc2[nH]c(=O)c(CN(C(=O)c3cccs3)c3ccccc3)cc2c1` gave Gal4-VP16 FLuc 0.1%, B2AR arrestin -0.2%, NPSR antag -17.0% and RORg inh 37.4%.
Screening COc1ccccc1NC(=S)N(Cc1cccnc1)Cc1ccccc1Cl returned Gal4-VP16 FLuc 1.1%[10 µM], B2AR arrestin 0.0%, NPSR antag -20.3% and RORg inh inconclusive.
Cc1ccccc1OCCCC(=O)NCc1ccco1 was read as Gal4-VP16 FLuc 14.4%, B2AR arrestin -0.3%, NPSR antag -5.1%[46.1 µM] and RORg inh 24.8%.
Screening O=C(NCc1cccnc1)/C(=C/c1ccc(-c2ccc(Cl)cc2)o1)S(=O)(=O)c1ccccc1 returned Gal4-VP16 FLuc 20µM*, B2AR arrestin -0.3%, NPSR antag 10µM* and RORg inh inconclusive.
Screening Cc1ccc(C)c(N2CCN(C(=S)Nc3ccc4nc(N5CCN(C)CC5)cc(C)c4c3)CC2)c1 returned Gal4-VP16 FLuc inconclusive, B2AR arrestin -1.1%, NPSR antag -26.7% and RORg inh 11.2µM*.
For CCn1c(C)nc2cc(C(=O)N3N=C(CCOC)CC3(O)C(F)(F)F)ccc21 (stereo not given) the results were Gal4-VP16 FLuc 35.5µM*, B2AR arrestin 0.1%, NPSR antag 12.5% and RORg inh inconclusive.
COc1cc(NS(=O)(=O)c2c(C(=O)N3CCOCC3)c(C)n(C)c2C)cc(OC)c1OC was read as Gal4-VP16 FLuc -0.6%, B2AR arrestin -0.2% and RORg inh -16.8%.
`CCC(=O)NCCc1nc2ccccc2n1Cc1ccc(C)cc1` gave Gal4-VP16 FLuc -5.6%, B2AR arrestin -1.0%, NPSR antag 1.1%[46.1 µM] and RORg inh 1.3%.
c1csc(-c2nc3ccccn3c2NC2CCCCC2)c1 was read as Gal4-VP16 FLuc -15.6%, B2AR arrestin 0.1%, NPSR antag -47.1% and RORg inh 10µM*.
For S=C(NCCc1ccccc1)NN=C1CCCCCC1 the results were Gal4-VP16 FLuc 0.6%, B2AR arrestin 2.6%, NPSR antag -46.1% and RORg inh -15.0%.
For COC(=O)c1ccccc1NS(=O)(=O)c1c(C)noc1C the results were Gal4-VP16 FLuc 2.4%, B2AR arrestin -0.5% and RORg inh -6.7%.
For CC(C)(C)c1ccc(C(=O)NC(=S)NCc2ccco2)cc1 the results were Gal4-VP16 FLuc 7.94µM*, B2AR arrestin -1.0% and RORg inh 6.31µM*.
For c1cc2c(cc1C1=NNC(=NC3CC3)SC1)OCCO2 the results were Gal4-VP16 FLuc 2.24µM*, B2AR arrestin 0.1%, NPSR antag -27.4% and RORg inh 2.51µM*.
For CC(C)(C)NC(=O)[C@@H]1CC[C@@H]2[C@@H]3CC[C@@H]4NC(=O)C=C[C@@]4(C)[C@H]3CC[C@]21C the results were Gal4-VP16 FLuc -20.1%[17 µM] and RORg inh -29.8%[2.98 µM].
Screening Cc1nc(SCC(=O)Nc2ccccc2Cl)oc1C returned Gal4-VP16 FLuc 0.4%, B2AR arrestin 5.0% and RORg inh -11.8%.
`COc1ccc(/C=N/Nc2cc(C)nc3ccc(Br)cc23)cc1` gave Gal4-VP16 FLuc inconclusive, B2AR arrestin -1.2% and RORg inh 12.6µM*.

From PubChem BioAssay
